# Screening data as filed in PubChem.
# CHT block: inhibitors of human choline transporter CHT. CHT-expressing cells, membrane potential dye, choline response; active compounds read low. B-score at 10 µM. actives 0.86% (n = 310,000);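 active = B-score over 3 SD under the library average, and starting fluorescence ratio not unusually high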;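 note: choline stimulus applied at its EC90 after an EC20 pre-addition; B-score computed on integrated fluorescence ratio after choline addition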
# Platelet DG rel: inhibitors of platelet dense granule secretion, primary screen, cell-based, MLPCN, human platelets. human platelet-rich plasma, SFLLRN dense granule ATP release, luminescence. inhibition, %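 (compounds screened at 7.5 µM in platelet-rich plasma)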. actives 0.22% (n = 300,000). AID 1663, 2009;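 active = mean replicate score, as percent of positive control, at or above 50; inconclusive = mean below 50 but at least one replicate at or above 50; inactive = mean and every replicate below 50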
# VLA-4 inh: inhibition in human VLA-4 binding assay, primary screen, VLA-4 allosteric modulator project, MLPCN library, flow cytometry, VLA-4 expressing cells | actives 0.2% (n = 330,000) | ligand binding flow cytometry | inhibition, % (about 7 µM as worked out from the volumes in the protocol) | Integrin alpha-4 (Homo sapiens), P13612 | AID 2557, 2010; in the data active = inhibition above about 50%
# HIF act: HIF pathway transcriptional activators, primary screen, cell-based, U2OS HRE-luciferase, luminescence. U2OS HRE-luciferase reporter; normalized: DMSO 0%, desferrioxamine 100%. activation, % at 7.5 µM (by protocol). actives 0.32% (n = 300,000);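 active = mean activation of at least 10% of the iron chelator positive control signal, with at least half of replicates also reaching 10%; inconclusive = mean and replicate majority disagree about reaching 10%; inactive = mean and most replicates under 10%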
# AI-2 QS modul: Vibrio harveyi AI-2 quorum sensing modulators, primary screen, JMH597 strain, luminescence/OD600 ratio; Vibrio harveyi JMH597 AI-2 luminescence/OD600 ratio, 9 h; active compounds read low; strain lacks LuxN and CqsS sensors; 0 = neutral-control median; activity change, % at 7.5 µM; actives 0.4% (n = 300,000); AID 2094, 2009; in the data active = activity change below about -75%, passing the limit was not always enough; inconclusive = no clear call, values can overlap the other calls;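 note: luminescence divided by OD600 gain over 9 h not by final OD600 alone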
# CHT PAM: CHT positive allosteric modulators, primary screen, cell-based, membrane potential dye, choline EC20; High affinity choline transporter 1 (Homo sapiens), Q9GZV3; CHT-expressing cells; active compounds read high; LV-AA mutant CHT in HEK293 cells; B-score at 10 µM; actives 0.49% (n = 310,000); AID 488977, 2010;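 active = initial fluorescence not abnormally high and integrated response B-score, plate-corrected, over 3 SD above library mean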
# JMH597 growth: Vibrio harveyi growth inhibition, confirmation, counter-screen for AI-2 quorum sensing project, JMH597 strain, OD600 absorbance. growth inhibition, % at 7.5 µM. 9 h; lacks LuxN and CqsS sensors. shares compounds with AI-2 QS modul. actives 1% (n = 750);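 active = every replicate shows growth inhibition above 50%; inconclusive = at least half, but not all, replicates pass that cutoff; inactive = fewer than half of replicates pass it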
# BB721 lum counter: luminescence inhibition in constitutive-on V. harveyi, confirmation, counter-screen for LuxS inhibitor project, strain BB721, luminescence readout; actives 95% (n = 750); Vibrio harveyi BB721 luminescence, 9 h; inhibition, % at 7.5 µM; shares compounds with AI-2 QS modul;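 active = inhibition above about 80% in every replicate, not just on average, limit read from the data; inconclusive = at least half of replicates past the limit, but not all; inactive = fewer than half of replicates past the limit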
# BB721 growth: growth inhibition of V. harveyi BB721, confirmation, cytotoxicity control for AI-2 quorum sensing inhibitors, strain BB721, absorbance OD600. Vibrio harveyi BB721 growth, 9 h. growth inhibition, % at 7.5 µM. AID 2728, 2010. shares compounds with AI-2 QS modul. actives 3% (n = 750);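 active = every replicate shows growth inhibition above 50%; inconclusive = at least half but not all replicates above 50% inhibition; inactive = under half of replicates above 50% inhibition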
# JMH597 AI-2 mod: Vibrio harveyi AI-2 signaling luminescence modulation – JMH597 strain, confirmation; shares compounds with AI-2 QS modul; inhibition, % at 7.5 µM; Vibrio harveyi JMH597 AI-2 quorum sensing luminescence, 9 h; luxN and CqsS knockout, AI-2 only; actives 97% (n = 750);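 active = every replicate shows more than 75% inhibition of signal versus neutral control wells; inconclusive = half to three quarters of replicates exceed 75% inhibition; inactive = fewer than half of replicates exceed 75% inhibition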
# * marks the source's active call; other numbers are inactive results; i = inactive; ? = inconclusive; / = no result given. Sampled rows, rich in hits. Any-hit rate of the full collection: about 2.2%.
SMILES,CHT block,Platelet DG rel,VLA-4 inh,HIF act,AI-2 QS modul,CHT PAM,JMH597 growth,BB721 lum counter,BB721 growth,JMH597 AI-2 mod
C=CCN1/C(=C2/SC(=S)N(C)C2=O)Sc2ccccc21,i,-8,-246,1,-4,i,/,/,/,/
CO/N=C\CC(=O)Nc1ccc(Oc2ccccc2)cc1,i,-5,6,0,-80*,i,12,84*,-3,91*
Cc1cc(NS(=O)(=O)c2ccc(NC(=O)COc3ccc(Cl)cc3)cc2)no1,i,-1,8,0,-87*,i,16,93*,14,91*
COC(=O)CSc1nc2sc3c(c2c(=O)n1-c1ccccc1)CCN(C)C3,i,-4,2,0,14,i,/,/,/,/
COc1ccc(Cc2nc(-c3ccccn3)no2)cc1,i,-1,19,2,-88*,i,-9,95*,-20,96*
Cc1cc(NC(=O)c2ccc3c(c2)OCO3)ccc1NC(=O)c1ccco1,i,75*,0,0,25,i,/,/,/,/
Cc1cc(C)cc(OCC(=O)OCC(=O)c2ccc3c(c2)NC(=O)CO3)c1,i,0,3,1,17,i,/,/,/,/
CCc1cc(C(=O)N/N=C/c2ccc(O)cc2O)c2ccccc2n1,i,0,5,29*,23,i,/,/,/,/
Cc1ccc(NC(=O)CN(C)C(=O)CNC(=O)c2sc3ccccc3c2Cl)cc1,i,-3,0,3,16,i,/,/,/,/
c1ccc(-c2ccc(-c3nc(-c4ccccn4)no3)cc2)cc1,i,95*,13,/,0,i,/,/,/,/
Cc1cnc(C(=O)OCC(=O)N(Cc2ccccc2)C(C)(C)C)cn1,/,/,2,/,/,/,/,/,/,/
CC(C)C(=O)Nc1nnc(S(=O)(=O)N2CCc3ccccc32)s1,i,22,-7,0,11,i,/,/,/,/
COc1ccc(C2=CSC3=NCCN23)cc1Cl,i,9,3,0,-8,i,/,/,/,/
O=C(CNC(=O)c1ccco1)Nc1ccc(S(=O)(=O)N2CCCC2)cc1,i,-7,1,0,-94*,i,23,98*,-156,99*
c1ccc(CSc2nnc(-c3ccco3)o2)cc1,i,-5,3,?,-87*,i,15,95*,0,96*
COC(=O)c1cccc(NC(=O)Cn2nnc3ccccc32)c1,i,-3,1,0,-84*,i,12,90*,8,93*
Cc1ncn(-c2ccc(C(=O)Oc3ccccc3)cn2)n1,i,-4,3,0,-87*,i,19,93*,1,96*
CCCCNC(=O)c1c(N)n(/N=C/c2ccccn2)c2nc3ccccc3nc12,i,-2,-6,-3,16,i,/,/,/,/
CCOc1ccc(NC(=O)COC(=O)CCC(=O)c2cccs2)cc1,/,/,-10,/,/,/,/,/,/,/
COc1cccc(NC(=O)Cn2nnc(-c3ccccc3N)n2)c1,i,2,8,/,-81*,i,18,97*,34,97*
CC(=O)c1cccc(NC(=O)COC(=O)c2n[nH]c3ccccc23)c1,i,0,16,0,-81*,i,11,95*,-3,97*
COc1ccccc1OCCSc1nc2ccccc2n1CC(O)CO (centres undefined),i,2,11,1,/,i,/,/,/,/
CCCNc1c(NS(=O)(=O)c2c(F)c(F)c(F)c(F)c2F)c(=O)oc2ccccc12,i,-10,-1,0,13,i,/,/,/,/
Cc1ncsc1CCC(=O)N1CCCC(Nc2ccc(C(C)C)cc2)C1 (centres undefined),i,19,6,0,2,i,/,/,/,/
CC(Oc1ccc2c3c(c(=O)oc2c1)CCCC3)C(=O)NCC1CCC(C(=O)O)CC1 (centres undefined),i,6,7,0,9,i,/,/,/,/
SMILES,CHT block,Platelet DG rel,VLA-4 inh,HIF act,AI-2 QS modul,CHT PAM,JMH597 growth,BB721 lum counter,BB721 growth,JMH597 AI-2 mod
CC(C)(C)C(=O)Cn1nnc(-c2ccc(C(F)(F)F)cc2)n1,i,/,7,/,-80*,i,-30,90*,-1,93*
CC(C)NC(=O)NC(=O)CSc1nncs1,i,-6,8,0,29,i,/,/,/,/
COc1cc(C2C3=C(CC(C)(C)CC3=O)Nc3ccccc3N2C(C)=O)cc(OC)c1OC (centres undefined),i,-4,1,-19,6,i,/,/,/,/
Brc1cccc(OCCSc2ncccn2)c1,i,-9,3,1,-82*,i,/,/,/,/
N#C/C(=C/c1cn(-c2ccccc2)nc1-c1cccc(OCc2ccccc2)c1)C(=O)NCCCn1ccnc1,i,-2,13,0,27,i,/,/,/,/
O=C(O)CN1C(=O)/C(=C\C(Br)=C\c2ccccc2)SC1=S,i,8,6,-3,39,i,/,/,/,/
CC(=O)c1cccc(NC(=O)Cn2cc3c(n2)CCCC3)c1,i,2,0,0,-89*,i,15,97*,7,98*
c1ccc(-c2noc(CSc3nc4ccccc4o3)n2)cc1,i,7,17,0,?,i,-3,87*,-34,94*
Clc1ccc(-c2cc(COc3ccccc3)on2)cc1,i,-7,17,4,?,i,/,/,/,/
c1ccc(CNc2nc(-c3cccnc3)cs2)cc1,i,-10,13,2,-83*,i,22,94*,12,97*
O=C(O)COCC(=O)Nc1ccc(OCCc2ccccc2)cc1,i,-7,-14,1,7,i,/,/,/,/
